Bioassay records deposited in PubChem BioAssay by National Center for Advancing Translational Sciences (NCATS).
In the library only some 7.6% were active in any assay of this set; here they are far more common.
MCF10A rerep: induces DNA re-replication in MCF 10a normal breast cells; Potency, µM (highest dose often 46.1 µM), inactives show top-dose activity, positive = re-replication, most hits filed as activators; AID 624296; MCF 10A DNA re-replication, Hoechst nuclear intensity, 48 h; actives 2.9% (n = 350,000); further: potency means the concentration at half of the fitted maximal effect; % of control where 0% means no effect; nearly all actives have a fitted effect of over 50% in size
KB-3-1 cytotox: KB-3-1 parental cell cytotoxicity | KB-3-1 viability, CellTiter-Glo ATP luminescence, 72 h | Potency, µM (series often up to 46.1 µM), actives largely listed as cytotoxic | actives 1.4% (n = 400,000); further: potency means the concentration at half of the fitted maximal effect; on the % scale 0 is the no-effect control and ±100 the full control effect; nearly all actives have a fitted effect of over 60% in size
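Viability of parental KB-3-1 cells, measured by CellTiter-Glo luminescence, followed a 72 h incubation at 37 °C with pinned compounds in phenol-red-free DMEM containing 10% FBS.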
SW480 rereplic: induces DNA re-replication in SW480 colon adenocarcinoma cells; actives 1.8% (n = 340,000); AID 624297; SW480 DNA re-replication, Hoechst DNA content imaging, 48 h; Potency, µM (highest dose often 46.1 µM), for inactives: at the top dose re-replication activation, most hits filed as activators; further: potency means the concentration at half of the fitted maximal effect; % of control where 0% means no effect; nearly all actives have a fitted effect of over 55% in size
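Treated cells incubate 48 hr (37 C, 5% CO2), are stained 40 min with Hoechst, and nuclear fluorescence is enumerated; a rise in nuclei with high DNA signal marks re-replication.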
KCNH2 3.1 inh: inhibitors of human KCNH2 3.1 potassium channel isoform. actives 0.95% (n = 340,000). U2OS KCNH2 3.1, thallium flux FluxOr; stronger effect = lower value. AID 720553. activity change, % (tested at about 1.8 µM);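 active means maximum activity change below -70%; inconclusive means maximum activity change from -70% to -50%; inactive means maximum activity change above -50%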;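 further: thallium influx rate constant from kinetic fluorescence after stimulation buffer; on the % scale 0 is the no-effect control and ±100 the full control effect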
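Kinetic fluorescence (2 min after stimulation buffer) measures Tl+ influx through KCNH2 3.1 expressed by viral transduction in U2OS cells; the rate constant is normalized against DMSO controls serving as positive and negative references.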
KB-V1 MDR tox: KB-V1 MDR subline cytotoxicity. Potency, µM (highest dose often 46.1 µM), hits mostly cytotoxic. AID 1347076. actives 3.4% (n = 400,000). KB-V1 MDR cells viability, CellTiter-Glo, 72 h; further: potency means the concentration at half of the fitted maximal effect; on the % scale 0 is the no-effect control and ±100 the full control effect; nearly all actives have a fitted effect of over 60% in size
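KB-V1, DMEM (no phenol red) + 10% FBS; cpd pin-transferred, titration series; 72 h, 37 degrees C; CellTiter-Glo, luminescence. Data normalized, curve-fit.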
hERG WT inh: KCNH2 (human, wildtype) channel inhibition; actives 0.37% (n = 340,000); Q12809; activity change, % at 1.84 µM; U2OS, BacMam KCNH2, thallium flux FluxOr; stronger effect = lower value;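 active means maximum activity change below -70%; inconclusive means maximum activity change between -70% and -50%; inactive means maximum activity change above -50%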; further: on the % scale 0 is the no-effect control and ±100 the full control effect
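U2OS cells were transduced with wild-type KCNH2 virus (2.03 x 10^8 / mL) for 4 h at room temperature, then cultured overnight at 37 C. Thallium flux was read with FluxOr dye. Rate constants were normalized to DMSO controls.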
Starred values were filed as active, the others as inactive; i = inactive; ? = inconclusive; nt = no result given. Unless noted, the call rests on the fitted dose curve; in most records, active means well fitted curve in the direction sought with a large enough effect; inconclusive means small, poorly fitted or top-dose-only effect, or another doubt; inactive means no such curve, though single readings can be large; an effect the other way counts as inactive or inconclusive.

SMILES	MCF10A rerep	KB-3-1 cytotox	SW480 rereplic	KCNH2 3.1 inh	KB-V1 MDR tox	hERG WT inh
COc1ccc(OC)c(S(=O)(=O)Nc2ccc(Oc3ccccc3)cc2)c1	?	i	-10.1%	-15.7	20.6µM*	8.9
CC1=C(C)C(=O)C(C(CCCCCC(=O)O)c2ccccc2)=C(C)C1=O (stereo unspecified)	-1.6%	nt	-2.8%	nt	nt	nt
COc1ccccc1-c1c(C(F)(F)F)oc2cc(OCC(=O)Nc3ccccc3C(F)(F)F)ccc2c1=O	3.8%	i	-0.7%	3.4	i	-0.6
O=S(=O)(Nc1cccc2c1CCCC2)c1ccc(Cl)cc1	16.4µM*	?	-77.1%	-70.8*	?	-5.6
O=C(c1cc2ccccc2cc1O)N1CCCC(C(F)(F)F)C1 (stereo unspecified)	?	i	-0.8%	2.0	i	0.6
CC1C(=O)C(C)C(c2ccc([N+](=O)[O-])cc2)NC1c1ccc([N+](=O)[O-])cc1 (stereo unspecified)	?	i	-2.4%	?	?	3.0
CS(=O)(=O)c1ccc(Cl)c(NC(=O)CSc2nc3ccccc3c(=O)n2Cc2ccco2)c1	3.0%	?	0.1%	-97.6*	?	-13.4
O=C(NCC1(c2ccccc2)CCCC1)c1cccc(Br)c1	14.1%	i	18.5%	-2.9	?	-17.8
CCc1cc(C(c2ccncc2)N2CCN(C)CC2)c(NC(=O)c2ccccc2)s1 (stereo unspecified)	-34.1%	i	-693.2%	-8.2	20.6µM*	0.3
Cc1ccnc(NS(=O)(=O)c2ccc(NC(=O)c3ccc(Cl)cc3[N+](=O)[O-])cc2)n1	?	i	-38.7%	-133.7*	i	-10.2
CC1CCCN(C(=O)CSc2c3c(nc4cc(Cl)ccc24)CCCC3)C1 (stereo unspecified)	nt	i	nt	nt	i	nt
O=C(NCC1CCCO1)c1coc2nc3ccccc3nc12 (stereo unspecified)	20.6µM*	i	10.6%	3.3	?	23.2
Cc1ccc2cc(CN(CC3CCCO3)C(=S)Nc3ccccc3)c(=O)[nH]c2c1C (stereo unspecified)	2.59µM*	7.31µM*	5.17µM*	1.0	2.31µM*	-5.1
CCCCn1c(N)c(C(=S)NC(=O)CC(C)(C)C)c(=O)n(C)c1=O	20.6µM*	?	7.3%	3.3	?	-6.5
COc1ccc(Cn2nnnc2C(c2ccccn2)N2CCN(c3cc(Cl)ccc3C)CC2)cc1 (stereo unspecified)	2.1%	?	?	-12.4	13µM*	-0.2
COc1ccc2c(c1)CCN=C2Cc1ccc(OC)c(OC)c1	17.5%	i	-1.2%	-8.8	?	-10.3
CN(C)c1ccc(C(=O)OCC(=O)N2CCCC2)cc1	-9.9%	i	-7.3%	2.5	i	0.9
Cc1ccc2nc(N3CCN(C(=O)CCCC(=O)O)CC3)nc(-c3ccccc3)c2c1	?	i	2.7%	-8.4	i	3.6
NS(=O)(=O)c1ccc(N2N=C(c3ccccc3)CC2c2ccc(F)cc2)cc1 (stereo unspecified)	20.6µM*	i	20.6µM*	-3.0	?	7.3
COc1ccc(/C=C/C2=CCN(Cc3ccc(OC)cc3)CC2)cc1	?	i	17.3%	-78.8*	i	-33.4
Cc1ccc(C)c(C(=O)COc2ccccc2[N+](=O)[O-])c1	?	i	?	-6.7	i	-0.8
CC(=O)/C(N=Nc1ccc(-n2ccc(C(F)(F)F)n2)cc1)=C(\C)O	-1.1%	i	-6.1%	-7.7	i	4.1
O=C(CN1CCN(C(=O)C2CCN(C(=O)/C=C/c3ccccc3)CC2)CC1)Nc1ccc(F)cc1	5.9%	i	1.8%	-98.7*	?	-39.0
CCC(=O)N1N=C(c2cccc(NS(C)(=O)=O)c2)CC1c1cccs1 (stereo unspecified)	1.4%	i	-86.5%	3.4	18.4µM*	3.6
COc1ccc(/C=C/C(=O)c2ccc([N+](=O)[O-])o2)cc1	2.31µM*	18.4µM*	11.6µM*	20.1	?	3.6
SMILES	MCF10A rerep	KB-3-1 cytotox	SW480 rereplic	KCNH2 3.1 inh	KB-V1 MDR tox	hERG WT inh
CC(C)CC1N=C2c3ccccc3N=C(SCC(=O)NCCc3ccc(Cl)cc3)N2C1=O (stereo unspecified)	nt	i	nt	nt	i	nt
CCCCn1nc(NC(=O)CCC)c2cc3cc(OC)ccc3nc21	?	i	?	6.7	?	13.3
Cc1ccc(CN(C)C(=O)c2cccc(S(=O)(=O)N3CCN(c4ccccc4)CC3)c2)cc1	-0.9%	?	9.3%	-8.3	18.4µM*	34.4
O=C(O)c1cnn(-c2nc(-c3cccc([N+](=O)[O-])c3)cs2)c1C(F)(F)F	-6.3%	i	-5.8%	3.0	i	-2.9
CN(C)S(=O)(=O)c1ccc2nnn(OCC(=O)NC34CC5CC(CC(C5)C3)C4)c2c1	22.4%	i	-1.2%	-3.7	3.66µM*	7.2
CN(C)CCCN(C(=O)c1ccc(C(=O)c2ccccc2)cc1)c1nc2cc3c(cc2s1)OCO3	?	?	?	-26.2	20.6µM*	20.9
CCOc1cccc(CNCCO)c1OCc1ccc(Cl)cc1Cl	?	i	?	-8.8	i	5.6
COc1ccc(-n2nc3ccc(N)cc3n2)cc1	nt	i	nt	1.6	i	-6.0
S=C(NCCCc1cnc[nH]1)NCCCN(Cc1ccc(Cl)cc1)c1ccc(Br)cc1	nt	i	nt	nt	i	nt
Cc1ccc(C)c(N2CCN(C(=O)c3ccc4c(c3)c(C)c(C)n4C)CC2)c1	5.17µM*	?	?	-31.1	i	11.6
NS(=O)(=O)c1ccc2c(c1)C(=NO)c1cc(S(N)(=O)=O)ccc1-2	0.9%	i	-1.6%	4.7	?	-6.2
CCCCS(=O)(=O)/C=C\C=C/S(=O)(=O)CCCC	?	7.31µM*	?	-4.7	i	0.7
Cc1csc(B(O)O)c1	nt	i	nt	nt	i	nt
CN(CC(=O)NCCc1ccc(S(N)(=O)=O)cc1)Cc1ccc(Cl)cc1Cl	-2.1%	?	-11.5%	-3.2	16.4µM*	6.8
CCOc1ccccc1N1CC(c2nc3ccccc3n2CCOc2ccc(OC)cc2)CC1=O (stereo unspecified)	nt	i	nt	nt	5.8µM*	nt
Fc1ccc(COc2ccccc2CNCc2ccncc2)cc1	11.8%	i	-5.1%	-9.1	?	7.2
O=C1C=CC2(O[C@H](c3ccccc3)[C@@H](c3ccccc3)O2)[C@H](Sc2ccccc2O)C1	?	3.26µM*	?	-21.4	?	-5.7
